According to the supplement of paper PMC9492666:

Tested on: MDA-MB-231
Test: relative cell viability, compound + RSL3, vs DMSO (fraction of DMSO control); higher = less growth inhibition
Conditions: 72 h
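Also: breast cancer cell viability read out with the CCK-8 kit after co-treatment of each compound with the ferroptosis inducer RSL3.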

Row | SMILES | relative cell viability
1 | CCCc1c(OCCCOc2ccc(OCC(=O)O)cc2)ccc(C(C)=O)c1O + COC(=O)c1ccc([C@H]2c3[nH]c4ccccc4c3C[C@H](C(=O)OC)N2C(=O)CCl)cc1 [RSL3] | 0.757
2 | COc1ccc(C2(CNC(=O)c3ccc(NC(=O)c4ccco4)cc3)CCOCC2)cc1 + COC(=O)c1ccc([C@H]2c3[nH]c4ccccc4c3C[C@H](C(=O)OC)N2C(=O)CCl)cc1 [RSL3] | 0.49
3 | COc1ccc(Nc2ccn(-c3ccccc3)n2)cc1 + COC(=O)c1ccc([C@H]2c3[nH]c4ccccc4c3C[C@H](C(=O)OC)N2C(=O)CCl)cc1 [RSL3] | 0.839
4 | Cc1cc([N+](=O)[O-])ccc1NS(=O)(=O)c1cc(Cl)ccc1Cl + COC(=O)c1ccc([C@H]2c3[nH]c4ccccc4c3C[C@H](C(=O)OC)N2C(=O)CCl)cc1 [RSL3] | 0.515
5 | CC[C@H](C)C(=O)O[C@H]1C[C@H](O)C=C2C=C[C@H](C)[C@H](CC[C@@H](O)C[C@@H](O)CC(=O)O)[C@H]21 [Pravastatin sodium] + COC(=O)c1ccc([C@H]2c3[nH]c4ccccc4c3C[C@H](C(=O)OC)N2C(=O)CCl)cc1 [RSL3] | 0.606
6 | CC(C)OC(=O)C(C)(C)Oc1ccc(C(=O)c2ccc(Cl)cc2)cc1 [Fenofibrate] + COC(=O)c1ccc([C@H]2c3[nH]c4ccccc4c3C[C@H](C(=O)OC)N2C(=O)CCl)cc1 [RSL3] | 0.606
7 | C=C(C)[C@@H]1CC[C@]2(CO)CC[C@]3(C)[C@H](CC[C@@H]4[C@@]5(C)CC[C@H](O)C(C)(C)[C@@H]5CC[C@]43C)[C@@H]12 [Betulin] + COC(=O)c1ccc([C@H]2c3[nH]c4ccccc4c3C[C@H](C(=O)OC)N2C(=O)CCl)cc1 [RSL3] | 0.453
